# Test results from PubChem BioAssay AID1159580 (chemical genetic matrix, 2015).
# The campaign covered roughly 5,500 compounds. About 2,000 (36%) were called active. Not shown: some 18% with an inconclusive outcome. Some of the results follow. A number with no mark means an inactive call. Cut-off read from the data, not from the text of the source: active = normalized growth mostly below about 0.91 (no sharp cut-off); inconclusive = no clear call, values can overlap the other calls; inactive = mostly above about 0.92.
# Experiment: chemical genetic growth profiling, strain panel (AID 1159580);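 note: tested at 20 µM; growth read once vehicle control cultures reached saturation at 30 °C; 1 = growth at the plate median or of vehicle wells; lower values mean less growth of the strain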
# Details: growth OD
smiles,measurement,setting,value
O=C1C=C2C(=CCOC2O)O1 (stereo unspecified),normalized growth,"S. cerevisiae deletion strains, locus YKL009W, strain mrt4, active compounds read low",0.714 (active)
same,normalized growth,"S. cerevisiae deletion strains, locus YKL068W, active compounds read low",0.904 (active)
same,normalized growth,"S. cerevisiae deletion strains, locus YKL085W, strain MDH1 (second series), active compounds read low",0.868 (active)
same,normalized growth,"S. cerevisiae deletion strains, locus YKL085W, strain MDH1, active compounds read low",0.868 (active)
same,normalized growth,"S. cerevisiae deletion strains, locus YKL160W, strain elf1, active compounds read low",0.736 (active)
same,normalized growth,"S. cerevisiae deletion strains, locus YKL190W, strain CNB1, active compounds read low",0.834 (active)
same,normalized growth,"S. cerevisiae deletion strains, locus YKR001C, strain vps1, active compounds read low",0.541 (active)
same,normalized growth,"S. cerevisiae deletion strains, locus YKR026C, strain gcn3, active compounds read low",0.795 (active)
same,normalized growth,"S. cerevisiae deletion strains, locus YKR091W, strain srl3, active compounds read low",0.885 (active)
same,normalized growth,"S. cerevisiae deletion strains, locus YLL001W, strain dnm1, active compounds read low",0.691 (active)
same,normalized growth,"S. cerevisiae deletion strains, locus YLL026W, active compounds read low",0.769 (active)
same,normalized growth,"S. cerevisiae deletion strains, locus YLL041C, strain sdh2, active compounds read low",0.84 (active)
same,normalized growth,"S. cerevisiae deletion strains, locus YLR027C, strain aat2, active compounds read low",0.727 (active)
same,normalized growth,"S. cerevisiae deletion strains, locus YLR039C, strain RIC1, active compounds read low",0.292 (active)
same,normalized growth,"S. cerevisiae deletion strains, locus YLR058C, strain SHM2, active compounds read low",0.927
same,normalized growth,"S. cerevisiae deletion strains, locus YLR102C, strain apc9, active compounds read low",0.96
same,normalized growth,"S. cerevisiae deletion strains, locus YLR113W, strain HOG1, active compounds read low",0.708 (active)
same,normalized growth,"S. cerevisiae deletion strains, locus YLR221C, strain rsa3, active compounds read low",0.716 (active)
same,normalized growth,"S. cerevisiae deletion strains, locus YLR258W, strain gsy2, active compounds read low",0.794 (active)
same,normalized growth,"S. cerevisiae deletion strains, locus YLR262C, strain YPT6 (second series), active compounds read low",0.337 (active)
same,normalized growth,"S. cerevisiae deletion strains, locus YLR262C, strain YPT6, active compounds read low",0.231 (active)
same,normalized growth,"S. cerevisiae deletion strains, locus YLR268W, strain sec22, active compounds read low",0.794 (active)
same,normalized growth,"S. cerevisiae deletion strains, locus YLR320W, strain mms22, active compounds read low",0.701 (active)
same,normalized growth,"S. cerevisiae deletion strains, locus YLR330W, strain CHS5, active compounds read low",0.87 (active)
same,normalized growth,"S. cerevisiae deletion strains, locus YLR342W, strain FKS1 (second series), active compounds read low",0.774 (active)
same,normalized growth,"S. cerevisiae deletion strains, locus YLR342W, strain FKS1, active compounds read low",0.72 (active)
same,normalized growth,"S. cerevisiae deletion strains, locus YLR357W, strain rsc2, active compounds read low",0.862
same,normalized growth,"S. cerevisiae deletion strains, locus YLR370C, strain arc18, active compounds read low",0.697 (active)
same,normalized growth,"S. cerevisiae deletion strains, locus YLR371W, strain rom2, active compounds read low",0.945
same,normalized growth,"S. cerevisiae deletion strains, locus YLR384C, strain iki3, active compounds read low",0.789 (active)
same,normalized growth,"S. cerevisiae deletion strains, locus YLR418C, strain cdc73, active compounds read low",0.62 (active)
same,normalized growth,"S. cerevisiae deletion strains, locus YML016C, strain PPZ1, active compounds read low",0.953
same,normalized growth,"S. cerevisiae deletion strains, locus YML032C, strain rad52, active compounds read low",0.92
same,normalized growth,"S. cerevisiae deletion strains, locus YML120C, strain ndi1, active compounds read low",0.76 (active)
same,normalized growth,"S. cerevisiae deletion strains, locus YML124C, strain tub3, active compounds read low",0.918 (active)
same,normalized growth,"S. cerevisiae deletion strains, locus YMR058W, strain fet3, active compounds read low",0.328 (active)
same,normalized growth,"S. cerevisiae deletion strains, locus YMR078C, strain ctf18, active compounds read low",0.989
same,normalized growth,"S. cerevisiae deletion strains, locus YMR125W, strain sto1, active compounds read low",0.729 (active)
same,normalized growth,"S. cerevisiae deletion strains, locus YMR129W, active compounds read low",0.836 (active)
same,normalized growth,"S. cerevisiae deletion strains, locus YMR205C, strain PFK2, active compounds read low",0.722 (active)
same,normalized growth,"S. cerevisiae deletion strains, locus YMR223W, strain ubp8, active compounds read low",0.801 (active)
same,normalized growth,"S. cerevisiae deletion strains, locus YMR231W, strain pep5, active compounds read low",0.0886 (active)
same,normalized growth,"S. cerevisiae deletion strains, locus YMR263W, strain SAP30, active compounds read low",0.852 (active)
same,normalized growth,"S. cerevisiae deletion strains, locus YMR307W, strain GAS1, active compounds read low",0.302 (active)
same,normalized growth,"S. cerevisiae deletion strains, locus YNL067W, strain RPL9B, active compounds read low",0.689 (active)
same,normalized growth,"S. cerevisiae deletion strains, locus YNL071W, strain lat1, active compounds read low",0.654 (active)
same,normalized growth,"S. cerevisiae deletion strains, locus YNL128W, strain TEP1, active compounds read low",0.798 (active)
same,normalized growth,"S. cerevisiae deletion strains, locus YNL153C, strain GIM3, active compounds read low",0.664 (active)
same,normalized growth,"S. cerevisiae deletion strains, locus YNL183C, strain NPR1, active compounds read low",0.825 (active)
same,normalized growth,"S. cerevisiae deletion strains, locus YNL209W, strain ssb2, active compounds read low",0.761 (active)
same,normalized growth,"S. cerevisiae deletion strains, locus YNL233W, strain BNI4, active compounds read low",0.81 (active)
same,normalized growth,"S. cerevisiae deletion strains, locus YNL248C, strain rpa49, active compounds read low",0.701 (active)
same,normalized growth,"S. cerevisiae deletion strains, locus YNL250W, strain rad50, active compounds read low",0.903
same,normalized growth,"S. cerevisiae deletion strains, locus YNL271C, strain bni1, active compounds read low",0.92
same,normalized growth,"S. cerevisiae deletion strains, locus YNL298W, strain CLA4, active compounds read low",0.842 (active)
same,normalized growth,"S. cerevisiae deletion strains, locus YNL307C, strain MCK1, active compounds read low",0.748 (active)
same,normalized growth,"S. cerevisiae deletion strains, locus YNL322C, strain KRE1 (second series), active compounds read low",0.911
same,normalized growth,"S. cerevisiae deletion strains, locus YNL322C, strain KRE1, active compounds read low",0.815 (active)
same,normalized growth,"S. cerevisiae deletion strains, locus YNR049C, strain mso1, active compounds read low",0.812 (active)
same,normalized growth,"S. cerevisiae deletion strains, locus YNR052C, strain pop2, active compounds read low",0.83 (active)
same,normalized growth,"S. cerevisiae deletion strains, locus YOL006C, strain TOP1, active compounds read low",0.632
same,normalized growth,"S. cerevisiae deletion strains, locus YOL012C, strain htz1",0.714
same,normalized growth,"S. cerevisiae deletion strains, locus YOL147C, strain pex11, active compounds read low",0.984
same,normalized growth,"S. cerevisiae deletion strains, locus YOR001W, strain rrp6, active compounds read low",0.638 (active)
same,normalized growth,"S. cerevisiae deletion strains, locus YOR061W, strain CKA2, active compounds read low",0.929
same,normalized growth,"S. cerevisiae deletion strains, locus YOR069W, strain VPS5, active compounds read low",0.862 (active)
same,normalized growth,"S. cerevisiae deletion strains, locus YOR070C, strain gyp1, active compounds read low",0.794 (active)
same,normalized growth,"S. cerevisiae deletion strains, locus YOR080W, strain dia2, active compounds read low",0.864 (active)
same,normalized growth,"S. cerevisiae deletion strains, locus YOR083W, strain WHI5, active compounds read low",0.662 (active)
same,normalized growth,"S. cerevisiae deletion strains, locus YOR106W, strain vam3, active compounds read low",0.522 (active)
same,normalized growth,"S. cerevisiae deletion strains, locus YOR136W, strain idh2, active compounds read low",0.896 (active)
same,normalized growth,"S. cerevisiae deletion strains, locus YOR144C, strain elg1, active compounds read low",0.966
same,normalized growth,"S. cerevisiae deletion strains, locus YOR184W, strain ser1, active compounds read low",0.719 (active)
same,normalized growth,"S. cerevisiae deletion strains, locus YOR231W, strain MKK1, active compounds read low",0.877
same,normalized growth,"S. cerevisiae deletion strains, locus YOR265W, strain rbl2, active compounds read low",0.792 (active)
same,normalized growth,"S. cerevisiae deletion strains, locus YOR270C, strain vph1, active compounds read low",0.506 (active)
same,normalized growth,"S. cerevisiae deletion strains, locus YOR290C, strain snf2, active compounds read low",0.86 (active)
same,normalized growth,"S. cerevisiae deletion strains, locus YOR316C, strain cot1, active compounds read low",0.951
same,normalized growth,"S. cerevisiae deletion strains, locus YPL051W, strain arl3, active compounds read low",0.607 (active)
same,normalized growth,"S. cerevisiae deletion strains, locus YPL055C, strain LGE1, active compounds read low",0.601 (active)
same,normalized growth,"S. cerevisiae deletion strains, locus YPL078C, strain atp4, active compounds read low",0.615 (active)
same,normalized growth,"S. cerevisiae deletion strains, locus YPL106C, strain sse1, active compounds read low",0.542 (active)
same,normalized growth,"S. cerevisiae deletion strains, locus YPL240C, strain hsp82, active compounds read low",0.852 (active)
same,normalized growth,"S. cerevisiae deletion strains, locus YPL241C, strain CIN2, active compounds read low",0.921 (active)
same,normalized growth,"S. cerevisiae deletion strains, locus YPL256C, strain CLN2, active compounds read low",0.809 (active)
same,normalized growth,"S. cerevisiae deletion strains, locus YPR119W, strain clb2, active compounds read low",0.965
same,normalized growth,"S. cerevisiae deletion strains, locus YPR141C, strain kar3, active compounds read low",0.898 (active)
same,normalized growth,"S. cerevisiae deletion strains, locus YPR163C, strain tif3, active compounds read low",0.823 (active)
same,normalized growth,"S. cerevisiae deletion strains, locus YPR167C, strain met16, active compounds read low",0.937
same,normalized growth,"S. cerevisiae deletion strains, strain wtn01, active compounds read low",0.76 (active)
same,normalized growth,"S. cerevisiae strains, strain wild type, active compounds read low",0.78 (active)
